Results on 26 compounds are retold here after PubChem BioAssay (NCI).

About 83,000 compounds went through this panel and 20% of them were active in at least one assay; those are over-represented in the sample as a whole.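 A percent growth of 40 corresponds to 60% growth inhibition; 0 means no net growth; -100 means all cells died. Active threshold: below 10.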 A number with no mark means an inactive call. Calls of active or inactive are those of the source.

Test in all cases: NCI-60 one-dose screen, 48 h (100 = growth as untreated, 0 = no growth, -100 = all killed)
Settings in all cases: 10 µM unless noted

Assay [1] has as its system NCI-H23 lung.
Assay [2] has as its system NCI-H226 lung.
In assay [3] the test system is NCI-H322M lung.
In assay [4] the test system is HOP-62 NSCLC.
For assay [5], the system named is NCI-H460 lung.
Assay [6] has as its system HOP-92 NSCLC.
Assay [7] deals with NCI-H522 lung.
Assay [8] deals with A549/ATCC NSCLC.
The test system of assay [9] is 786-0 renal.
Assay [10] concerns COLO 205 colon.

In the case of `COc1ccc(CCC2c3c(cc4c(c3OC)OCO4)CCN2C)cc1` (stereo not given), the growth was -48.6% (active) in assay [1]; -59.3% (active) in [2]; 0.952% (active) in assay [3]; -30.2% (active) in assay [4]; -89.7% (active) in assay [5]; -30% (active) in assay [6]. Also, the growth was -81% (active) in assay [7], 9.85% (active) in assay [8], -67.1% (active) in assay [9] and -73.1% (active) in assay [10].

On to `COc1cc2oc(-c3cccc(C(=O)Nc4ccc(Cl)cc4)c3)cc(=O)c2c(OCCNC(=O)[C@H](CCC(=O)OC(C)(C)C)NC(=O)OC(C)(C)C)c1OC`, for which the growth in assay [1] was 106%; in assay [2], 95.9%; in assay [3], 98.4%; in [4], 95.3%; in [5] it was 101%; in assay [6], 84.2%. In addition, the growth in assay [7] was 89%; in assay [8], 92.8%; in assay [9], 93.4%; in [10], 117%.

With `COc1ccc(-c2nnc3ccc(N/N=C/c4ccc(C)cc4)nn23)cc1`, the growth in assay [1] was 50.7%; in assay [2], 54.6%; in assay [3], 85.3%; in assay [4], 70.4%; in assay [5], 51.2%; in assay [6], 18.9%. Besides, the growth in [7] is 91%; in assay [8] it was 33.4%; in assay [9], 56.9%; in assay [10], 79.9%.

For `CN1CCN(c2ccc(C(=O)/C=C/c3cc(C(F)(F)F)cc(C(F)(F)F)c3)cc2)CC1`, the growth in assay [1] is -66.2% (active); in [2], -42.9% (active); in [3], -81.7% (active); in [4] it was -74.9% (active); in [5] it was -40.8% (active); in [6] it was -55.2% (active). Moreover, the growth in [7] was -69.6% (active); in assay [8] it was -87.8% (active); in assay [9], -97.9% (active); in [10] it was -83.4% (active).

On to `Cc1c(C(=O)NNC(=O)c2ccc(Cl)cc2)nnn1-c1ccc(Cl)cc1`, for which the growth in assay [1] was 106%; in assay [2] it was 95.3%; in assay [3] it was 89.7%; in assay [4], 97.3%; in assay [5] it was 104%; in assay [6] it was 79.1%. In addition, the growth in assay [7] is 96.9%; in [8], 95.2%; in assay [9], 94.2%; in assay [10], 97.2%.

With `COc1cc2oc(-c3cccc(NC(=O)[C@H](Cc4ccccc4)NC(=O)OC(C)(C)C)c3)cc(=O)c2c(OC)c1OC`, the growth in [1] was 39.1%; in assay [2], 28%; in assay [3] it was 46.1%; in assay [4], 49%; in assay [5], 11.5%; in [6] it was 61.7%. Moreover, the growth is 30.3% in assay [7], 24.7% in [8], 43.8% in [9] and 33.8% in assay [10].

Consider `Cc1cc(C)n(-c2ccc3nnc(-c4ccccc4)n3n2)n1`, for which the growth in assay [1] was 94.1%; in [2], 105%; in [3] it was 110%; in [4], 122%; in [5], 104%; in assay [6], 85.2%. The growth was 74.7% in assay [7], 99.6% in assay [8], 93.9% in [9] and 115% in [10].

As to `COc1ccc(C(=O)/C=C/c2ccc(OCc3ccccc3)c(OC)c2)cc1OC`, the growth in assay [1] is 27.1%; in assay [2] it was 79.1%; in assay [3] it was 15.7%; in assay [4], 35.3%; in assay [5], 5.57% (active); in [6], 38.3%. The growth in assay [7] was 11.3%; in assay [8], 14.4%; in assay [9], 35.9%; in assay [10] it was 51.5%.

Turning to `CN(C)CCn1c2ccccc2c2nc3cc4ccccc4cc3nc21`, the growth is 16.6% in assay [1]; 26.8% in assay [2]; 29.6% in assay [3]; 38.3% in assay [4]; -52.1% (active) in assay [5]; 43.4% in assay [6]. For the same compound, the growth in [7] is 27.5%; in [8], -68% (active); in assay [9] it was -44.3% (active); in assay [10], 17.1%.

In the case of `COc1cccc(COc2ccc(NC(=O)Nc3ccc(Cl)c(C(F)(F)F)c3)cc2)c1`, the growth was 21.1% in [1]; 43.2% in assay [2]; 16.3% in assay [3]; 34.3% in assay [4]; 17.5% in assay [5]; 6.12% (active) in [6]. Moreover, the growth is 22.1% in assay [7], 16% in assay [8], 34.5% in assay [9] and 46.2% in assay [10].

As to `CSc1ccccc1NC(=O)c1ccc2nn(/C(C#N)=C/c3ccccn3)nc2c1`, the growth in assay [1] was -83.9% (active); in assay [2] it was -96.8% (active); in [3], 25.3%; in [4], 0.554% (active); in [5], -36.9% (active); in assay [6], -23.8% (active). Further, the growth in [7] was -92.7% (active); in assay [8] it was 0.0722% (active); in assay [9], -96.5% (active); in [10], -84% (active).

`CCN(CC)c1ccnc(CNCCSC(c2ccccc2)(c2ccccc2)c2ccc(C)cc2)c1`: the growth is -78.7% (active) in [1]; -73.3% (active) in assay [2]; -10.4% (active) in [3]; -89.5% (active) in assay [4]; -79.6% (active) in assay [5]; -83.9% (active) in assay [6]. The growth in assay [7] was -80.3% (active); in [8], -86.8% (active); in [9] it was -93.1% (active); in [10], -76.6% (active).

On to `N#Cc1c(-c2cccc3ccccc23)cc(-c2cccc(OCC(=O)O)c2)[nH]c1=O`, for which the growth was 97.7% in [1]; 93.6% in assay [2]; 96.1% in [3]; 105% in assay [4]; 101% in [5]; 98.6% in assay [6]. Also, the growth in [7] is 97.9%; in [8], 94.6%; in assay [9] it was 101%; in assay [10] it was 106%.

Take `O=C(N/N=C/c1ccc(-c2ccc(O)cc2)s1)c1[nH]c2ccc(Br)cc2c1-c1ccccc1`: the growth in [1] was 7.67% (active); in [2], 27.6%; in assay [3], 29.8%; in assay [4] it was 21.2%; in assay [5], -18.3% (active); in assay [6], -24.8% (active). Moreover, the growth in assay [7] was 18.6%; in assay [8], 23.8%; in [9] it was -28% (active); in [10], -32.9% (active).

For the compound `N#Cc1c(-c2ccccc2Cl)cc(-c2c[nH]c3ccccc23)[nH]c1=O`, the growth in assay [1] is 69.9%; in [2], 64.3%; in [3] it was 72.9%; in [4], 67.2%; in assay [5], 65.9%; in assay [6], 44.9%. In addition, the growth was 70.8% in assay [7], 77.5% in assay [8], 68.8% in assay [9] and 114% in [10].

Consider `Cc1c(C(=O)NNC(=O)c2ccc(Cl)cc2)nnn1-c1ccc(Br)cc1`, for which the growth in assay [1] was 102%; in assay [2], 97.1%; in assay [3], 91%; in assay [4] it was 98.4%; in assay [5], 107%; in assay [6], 91.6%. Besides, the growth in assay [7] was 97.6%; in assay [8], 100%; in [9], 98.8%; in assay [10] it was 104%.

As to `COc1ccc(-c2nc3ccc(C(=O)NN4C(=O)c5ccc([N+](=O)[O-])cc5C4=O)cc3[nH]2)cc1`, the growth in assay [1] was 98%; in assay [2], 79.9%; in [3] it was 96.1%; in assay [4] it was 91.8%; in assay [5] it was 100%; in assay [6], 81%. The growth is 88.6% in [7], 93% in [8], 87.7% in [9] and 105% in assay [10].

Regarding `O=c1onc(-c2cc3ccccc3nc2Cl)n1-c1cccc2ccccc12`, the growth in assay [1] was 56.5%; in assay [2] it was 40.8%; in assay [3], 76.4%; in assay [4] it was 55.6%; in assay [5] it was 51.7%; in assay [6], 38.7%. In addition, the growth in assay [7] was 27.8%; in [8], 55.5%; in assay [9], 73.3%; in [10], 56.4%.

In the case of `Cc1ccccc1[C@H]1C(C(=O)c2ccc(Cl)cc2)C2(N[C@@H]1c1ccccc1)C(=O)Nc1ccccc12` (stereo not given in full), the growth in assay [1] is -52% (active); in assay [2] it was -55.2% (active); in assay [3], 16.6%; in [4], -48.2% (active); in assay [5] it was -45.5% (active); in assay [6] it was -50.4% (active). Further, the growth in assay [7] is -48.1% (active); in [8] it was -21.7% (active); in assay [9], -41.5% (active); in assay [10], -74.5% (active).

Consider `COCOc1cc2oc(C(=O)N[C@@H](Cc3ccccc3)C(O)C(=O)NCc3ccccc3)c(C)c(=O)c2cc1OCOC` (stereo not given in full), for which the growth in assay [1] was 59.2%; in [2], -11.8% (active); in assay [3] it was 97.7%; in assay [4], 71.9%; in assay [5], 9.45% (active); in [6], 14.4%. For the same compound, the growth in assay [7] is 86.9%; in assay [8], 58.9%; in assay [9], 14.5%; in assay [10], 109%.

As for `COc1cc2c(c(OC)c1OC)C(=O)CC(c1cccc(NC(=O)c3cc(NC(=O)[C@@H](N)CO)ccc3C)c1)O2` (stereo not given in full), the growth in [1] is 112%; in [2], 103%; in assay [3] it was 108%; in assay [4] it was 108%; in assay [5], 123%; in [6], 114%. The growth in [7] is 93%; in [8], 102%; in assay [9], 107%; in [10] it was 131%.

With `N#Cc1c(NCc2ccccc2)n[nH]c1Nc1ccccc1`, the growth in assay [1] is 58.4%; in assay [2], 50.2%; in assay [3], 65.1%; in assay [4] it was 88.9%; in assay [5] it was 44.2%; in assay [6], 62.3%. Moreover, the growth is 82.3% in assay [7], 31.6% in [8], 63.3% in assay [9] and -8.53% (active) in [10].

As to `CC(=O)OC[C@@]1(C)C2CC[C@]3(C)C(CC=C4C5CC(C)(C)CC[C@]5(C(=O)Nc5ccc(F)cc5)CC[C@]43C)[C@@]2(C)C[C@@H](OC(C)=O)[C@@H]1OC(C)=O` (stereo not given in full), the growth in assay [1] was 45.6%; in assay [2], 47.7%; in assay [3], 60.3%; in [4] it was 41.3%; in assay [5], 11.5%; in assay [6], 54.2%. Further, the growth in [7] is 49.5%; in assay [8] it was 40.6%; in assay [9], 59%; in assay [10], 43.1%.

Consider `N#Cc1c(-c2cccc(Cl)c2Cl)cc(-c2ccc3ccccc3c2)[nH]c1=O`, for which the growth in [1] was 56.9%; in assay [2], 19.6%; in [3], 53.2%; in assay [4], 34.4%; in assay [5], 13.4%; in assay [6], -16.6% (active). The growth in [7] was 78.7%; in assay [8], 25.1%; in assay [9] it was -65.1% (active); in assay [10], 116%.

Take `Cc1sc(C(NC(=O)OCCn2c([N+](=O)[O-])cnc2C)C(F)(F)Cl)nc1-c1ccc(OC(F)(F)F)cc1` (stereo not given): the growth in assay [1] is -92% (active); in assay [2], -65.2% (active); in assay [3], -92.4% (active); in [4], -89.7% (active); in [5], -29.2% (active); in [6], -82% (active). For the same compound, the growth in assay [7] is -86.1% (active); in assay [8] it was -81.3% (active); in assay [9] it was -91.3% (active); in [10], -74.2% (active).

As for `Nc1cccc(SCc2cc3ccccc3[nH]c2=O)c1`, the growth is 73.5% in assay [1]; 69.8% in assay [2]; 73.3% in [3]; 42.7% in [4]; 20% in assay [5]; 74.6% in [6]. Also, the growth was 43.6% in assay [7], 33.2% in assay [8], 47.3% in assay [9] and 29% in [10].
